Here are results for seven compounds from PubChem BioAssay (Tox21).

Values joined by “and” are separate entries in the source; they are usually repeats but may differ in a detail not shown here. Equal values may be shown once. Results filed as inconclusive are left out. Some compounds were tested as several samples or in several runs, with calls that do not always agree. Active and inactive are the calls of the source. Unless noted, calls follow the shape of the dose curve; as a rule, active = well fitted curve in the direction sought with a large enough effect in the repeat runs; inconclusive = weak or mixed curves; inactive = no such curve, though single readings can be large; an effect the other way counts as inactive or inconclusive.

A short description of test [1]: qHTS assay to identify small molecule agonists of the peroxisome proliferator-activated receptor delta (PPARd) signaling pathway - cell viability counter screen (AID 743211). Also: nearly all actives have a fitted effect of over 55% in size. An outline of the steps: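 PPARd-bla HEK293H cells (3000/well) were pre-incubated 5 h at 37 C, then exposed to compound for 17 h at 37 C. After 2 h with LiveBLAzer substrate, CellTiter-Glo was added to the same wells; luminescence read after 30 min at room temperature.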
(In general: In qHTS, concentration-response curves come from the screen itself.)

Test [2] concerns the target Peroxisome proliferator-activated receptor delta (Homo sapiens) (UniProt Q03181). Briefly: qHTS assay to identify small molecule agonists of the peroxisome proliferator-activated receptor delta (PPARd) signaling pathway (AID 743212; calls by dose curve). An outline of the steps: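 GeneBLAzer PPARd UAS-bla HEK293H cells (beta-lactamase reporter under UAS control), plated and rested 5 h at 37 C, then exposed to compounds in DMSO at 37 C; LiveBLAzer B/G FRET substrate added, 2 h room temperature, fluorescence read.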

Test [3] can be described thus: qHTS assay to identify small molecule antagonists of the peroxisome proliferator-activated receptor delta (PPARd) signaling pathway - cell viability counter screen (AID 743213). Also: nearly all actives have a fitted effect of over 50% in size. A digest of the protocol: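 Same-well viability: cells pre-incubated 5 h, dosed with compound plus 300 nM L165041, kept 17 h at 37 C, FRET substrate 2 h RT, then CellTiter-Glo 30 min RT and luminescence.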

Test [4] addresses Peroxisome proliferator-activated receptor delta (Homo sapiens) (UniProt Q03181). Briefly: qHTS assay to identify small molecule antagonists of the peroxisome proliferator-activated receptor delta (PPARd) signaling pathway (AID 743215; active = well fitted inhibition curve with a large enough effect in the signal ratio in the repeat runs, not every such curve was filed as active; the % refers to the signal ratio;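 also: cells stimulated with agonist L165041 at 300 nM final during compound exposure; series mostly up to about 62 µM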). An outline of the steps: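 PPARd UAS-bla HEK293H cells were pre-incubated 5 h at 37 C, then given test compounds in DMSO plus agonist L165041 (300 nM final). After 17 h at 37 C, beta-lactamase FRET substrate was added; fluorescence read after 2 h at room temperature.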

A short description of test [5]: qHTS assay to identify small molecule agonists of the farnesoid-X-receptor (FXR) signaling pathway - cell viability counter screen (AID 743218). Also: nearly all actives have a fitted effect of over 45% in size. A digest of the protocol:
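FXR-UAS-bla HEK 293T cells, plated 5 h at 37 C, were exposed to compounds for 16 h at 37 C. CellTiter-Glo was then added to the same wells as the bla readout; luminescence read after 30 min at room temperature.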

Test [6] can be described thus: qHTS assay to identify small molecule antagonists of the farnesoid-X-receptor (FXR) signaling pathway - cell viability counter screen (AID 743221; active = well fitted cell-killing curve with a large enough effect in the repeat runs, not every such curve was filed as active; also: nearly all actives have a fitted effect of over 50% in size). An outline of the steps: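 GeneBLAzer FXR-UAS-bla HEK 293T cells, compound plus chenodeoxycholic acid (50 uM final), 16 h at 37 C. CellTiter-Glo added to the same wells after the beta-lactamase read; luminescence read after 30 min at room temperature as viability.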

In test [7] the target is Vitamin D3 receptor (Homo sapiens) (UniProt P11473). Briefly: qHTS assay to identify small molecule agonists of the vitamin D receptor (VDR) signaling pathway (AID 743222; calls by dose curve). A digest of the protocol: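 VDR-bla cells were plated 4 h at 37C/5% CO2, then exposed to compounds in DMSO for 16 h. After LiveBLAzer B/G FRET substrate addition and 2 h at room temperature, beta-lactamase reporter fluorescence was read.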
Vitamin D3 receptor (Homo sapiens), sequence (P11473 whole entry, looked up): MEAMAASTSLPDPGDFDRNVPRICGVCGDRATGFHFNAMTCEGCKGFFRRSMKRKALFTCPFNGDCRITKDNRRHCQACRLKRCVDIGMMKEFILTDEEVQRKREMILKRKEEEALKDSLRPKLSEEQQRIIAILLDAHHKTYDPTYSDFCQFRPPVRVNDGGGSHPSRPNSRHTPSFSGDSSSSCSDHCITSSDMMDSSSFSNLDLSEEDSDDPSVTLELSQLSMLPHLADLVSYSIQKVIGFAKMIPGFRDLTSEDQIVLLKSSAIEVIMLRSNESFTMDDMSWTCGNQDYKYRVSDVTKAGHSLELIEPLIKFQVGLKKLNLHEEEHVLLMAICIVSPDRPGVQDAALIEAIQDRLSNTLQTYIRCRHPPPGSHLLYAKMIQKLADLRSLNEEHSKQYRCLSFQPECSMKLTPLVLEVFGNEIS

Test [8] has the same target. The experiment in a line: qHTS assay to identify small molecule antagonists of the vitamin D receptor (VDR) signaling pathway (AID 743223; active = well fitted inhibition curve with a large enough effect in the signal ratio in the repeat runs, not every such curve was filed as active; the % refers to the signal ratio). An outline of the steps:
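VDR-bla cells were treated with compound plus 3 nM final 1alpha,25-dihydroxyvitamin D3 for 16 h at 37C. Beta-lactamase reporter read by B/G FRET substrate fluorescence after 2 h at room temperature. qHTS format.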

The nature of test [9]: qHTS assay to identify small molecule agonists of the vitamin D receptor (VDR) signaling pathway - cell viability counter screen (AID 743224). Also: nearly all actives have a fitted effect of over 50% in size. Also: potency is read from the fitted curve at half-maximal effect. An outline of the steps: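 VDR-bla cells were preincubated 4 h at 37C/5% CO2, then exposed to compounds for 16 h. After the 2 h room-temperature bla FRET read, CellTiter-Glo was added to the same wells and luminescence read after 30 min.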

A short description of test [10]: qHTS assay to identify small molecule antagonists of the vitamin D receptor (VDR) signaling pathway - cell viability counter screen (AID 743225). Also: nearly all actives have a fitted effect of over 50% in size. An outline of the steps:
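VDR-UAS-bla HEK 293T cells were plated and incubated 4 h at 37C, then dosed with compound plus 3 nM (final) 1-alpha,25-dihydroxyvitamin D3 for 16 h. After the 2 h beta-lactamase read, viability in the same wells was read as CellTiter-Glo luminescence after 30 min at room temperature.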

Test [11] is described as follows: qHTS assay to identify small molecule agonists of the NFkB signaling pathway (AID 1159509; active = well fitted curve in the direction sought with a large enough effect in the signal ratio in the repeat runs, not every such curve was filed as active; the % refers to the signal ratio; also: series mostly up to about 61 µM). An outline of the steps:
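NFkB-bla ME-180 cells with a beta-lactamase reporter under an NF-kB response element were plated overnight, treated with compounds in DMSO for 5 hr at 37 C, then loaded with FRET substrate for 1.5 hr at room temperature.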

Test [12] in a line: qHTS assay to identify small molecule agonists of the NFkB signaling pathway - cell viability counter screen (AID 1159515; calls by dose curve; also: series mostly up to about 61 µM; nearly all actives have a fitted effect of over 55% in size). An outline of the steps: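 NFkB-bla ME-180 cells, 2,000/well, were plated overnight at 37 C, 5% CO2, then exposed to compounds in DMSO for 5 hr. After the bla FRET read, CellTiter-Glo was added to the same wells; luminescence was read after 30 min at room temperature.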

Test [13] can be described thus: qHTS assay to identify small molecule agonists of the endoplasmic reticulum stress response signaling pathway (AID 1159516; active = well fitted activation curve with a large enough effect in the signal ratio in the repeat runs, not every such curve was filed as active; the % refers to the signal ratio). A digest of the protocol: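 CellSensor ESRE-bla HeLa cells, carrying a beta-lactamase reporter driven by the ER stress response element, were plated overnight and exposed to compounds for 5 hr at 37 C. Reporter activity was read as FRET substrate fluorescence after 2 hr at room temperature.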

Test [14] in a line: qHTS assay to identify small molecule agonists of the endoplasmic reticulum stress response signaling pathway - cell viability counter screen (AID 1159517; calls by dose curve). An outline of the steps: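 Luminescence readout: CellTiter-Glo, 30 min RT, same wells as the ESRE-bla reporter read. HeLa ESRE-bla, 1,500 cells/well, o/n 37 C; cpd 5 hr 37 C/5% CO2.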
A short description of test [15]: qHTS assay to identify small molecule antagonists of the retinoid-related orphan receptor gamma (ROR-gamma) signaling pathway - cell viability counter screen (AID 1159520). Also: nearly all actives have a fitted effect of over 50% in size. A digest of the protocol: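 Tet-on ROR gamma CHO cells (1,000/well) were plated 4 hr, given compounds in DMSO for 2 hr at 37 C, then induced with 1 uM final doxycycline for 16 hr. Viability was read as ATP by CellTiter-Glo luminescence after 30 min.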

Test [16] addresses Nuclear receptor ROR-gamma (Homo sapiens) (UniProt P51449). The experiment in a line: qHTS assay to identify small molecule antagonists of the retinoid-related orphan receptor gamma (ROR-gamma) signaling pathway (AID 1159521). An outline of the steps: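 Tet-on ROR-gamma CHO cells with ROR response element-luciferase reporter; compounds added 2 hr before 1 uM doxycycline induction, then 16 hr at 37 C. Antagonism scored as decreased ONE-Glo luminescence.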

A short description of test [17]: qHTS assay to identify small molecule agonists of the AP-1 signaling pathway - cell viability counter screen (AID 1159525; calls by dose curve; also: nearly all actives have a fitted effect of over 55% in size). An outline of the steps:
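ME-180 AP-1-bla, 2500 cells/well, Opti-MEM + 0.5% dialyzed FBS; overnight 37 °C; cpd 15-pt titration, 5 h 37 °C; CellTiter-Glo 30 min RT; luminescence read; normalised to TOAB and DMSO controls.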

A short description of test [18]: qHTS assay to identify small molecule agonists of the AP-1 signaling pathway (AID 1159526; calls by dose curve).
For test [19], the target named is Bile acid receptor (Homo sapiens) (UniProt Q96RI1). The experiment in a line: qHTS assay to identify small molecule agonists of the farnesoid-X-receptor (FXR) signaling pathway (AID 743220; active = well fitted activation curve with a large enough effect in the signal ratio in the repeat runs, not every such curve was filed as active; the % refers to the signal ratio). A digest of the protocol:
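Beta-lactamase reporter under UAS control in GeneBLAzer FXR HEK 293T cells (5000/well) measured with LiveBLAzer FRET substrate after 2 h at room temperature. Compound exposure lasted 16 h at 37C.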

Bile acid receptor (Homo sapiens), sequence (Q96RI1 whole entry, looked up): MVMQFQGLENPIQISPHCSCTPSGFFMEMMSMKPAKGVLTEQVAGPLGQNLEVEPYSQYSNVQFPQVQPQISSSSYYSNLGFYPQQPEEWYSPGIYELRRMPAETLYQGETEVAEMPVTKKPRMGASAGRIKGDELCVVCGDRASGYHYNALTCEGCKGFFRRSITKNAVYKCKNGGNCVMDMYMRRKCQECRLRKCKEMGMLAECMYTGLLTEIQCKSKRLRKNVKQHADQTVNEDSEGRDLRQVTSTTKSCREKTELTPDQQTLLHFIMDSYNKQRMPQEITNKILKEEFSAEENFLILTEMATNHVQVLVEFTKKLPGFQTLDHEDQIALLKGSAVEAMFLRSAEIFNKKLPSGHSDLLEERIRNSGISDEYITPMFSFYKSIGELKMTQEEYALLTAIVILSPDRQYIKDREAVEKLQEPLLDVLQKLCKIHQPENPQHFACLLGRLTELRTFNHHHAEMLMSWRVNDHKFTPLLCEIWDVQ
Peroxisome proliferator-activated receptor delta (Homo sapiens), sequence (Q03181 whole entry, looked up): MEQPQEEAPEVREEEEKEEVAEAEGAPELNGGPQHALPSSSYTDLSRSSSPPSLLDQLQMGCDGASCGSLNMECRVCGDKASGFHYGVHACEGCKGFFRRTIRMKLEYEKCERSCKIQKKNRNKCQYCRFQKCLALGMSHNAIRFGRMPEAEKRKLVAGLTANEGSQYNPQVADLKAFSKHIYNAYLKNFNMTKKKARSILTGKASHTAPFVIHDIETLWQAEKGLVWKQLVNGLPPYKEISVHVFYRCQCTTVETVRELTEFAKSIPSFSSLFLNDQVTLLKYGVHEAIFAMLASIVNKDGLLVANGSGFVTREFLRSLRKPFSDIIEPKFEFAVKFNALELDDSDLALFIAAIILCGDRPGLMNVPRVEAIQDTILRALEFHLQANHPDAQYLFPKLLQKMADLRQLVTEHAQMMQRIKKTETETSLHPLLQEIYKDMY

For `CN(C)CCC#N`, the Potency entry in [1], in test [5], in [6], in test [9], in test [16] and in test [18] was “inactive” each time. The compound was called inactive in [2], in test [3], in [4], in test [7], in [8] and in test [10]. For the same compound, the compound was classed as inactive in [11], in test [12], in [13], in [14], in [15] and in [17].
On to `Cc1cc(O)ccc1Cl`, for which the Potency result in test [1], in test [5], in test [6], in [9], in [16] and in test [18] was “inactive” each time. Further, the result in [2], in test [3], in [4], in test [19], in [7] and in test [8] was inactive. The compound was classed as inactive in test [10], in test [11], in [12], in test [13], in test [14] and in test [15]. In test [17], the compound was called inactive.
Turning to `Nc1ccc([As](=O)(O)O)cc1`, the Potency result in test [1], in test [5], in [6], in test [9], in [16] and in test [18] was “inactive” in each case. The result in [2], in test [3], in [4], in test [7], in [10] and in test [11] was inactive. Further, the call in test [12], in test [13], in test [14], in [15] and in test [17] was inactive.
For `N#CN=C(N)N`, the Potency entry in [1], in [5], in [6], in test [9], in [16] and in [18] was “inactive” throughout. Further, the call in test [2], in [3], in test [4], in test [19], in test [7] and in test [8] was inactive. Besides, the result in [11], in test [12], in [13], in test [14], in [15] and in test [17] was inactive.
Consider `ClC(Cl)c1ccccc1`, for which the Potency result in test [1], in test [5], in test [6], in test [9], in test [16] and in test [18] was “inactive” each time. Moreover, the compound was called inactive in test [2], in [3], in test [4], in [7], in [8] and in test [10]. Also, the result in test [11], in test [12], in test [13], in test [14], in [15] and in test [17] was inactive.
Turning to `CN1C(=O)CCS(=O)(=O)C1c1ccc(Cl)cc1` (centres undefined), the Potency entry in [1], in [5], in [6], in [9], in [16] and in test [18] was “inactive” throughout. Also, the result in test [2], in test [3], in [4], in test [7], in test [8] and in [10] was inactive. Besides, the call in [11], in test [12], in [13], in test [14], in [15] and in [17] was inactive.
Turning to `Nc1nc(N)nc(NC2CC2)n1`, the Potency entry in test [1], in test [5], in [6], in test [16] and in [18] was “inactive” throughout. Moreover, the compound was called inactive in test [2], in [3], in test [4], in test [19], in test [11] and in [12]. In addition, the result in test [13], in test [14], in test [15] and in test [17] was inactive. In test [9], the Potency result is “inactive and 43.6 µM (active)”.
